# Results published in PubChem BioAssay AID1345085 (National Center for Advancing Translational Sciences (NCATS), 2018).
# Inconclusive results are not listed. Active and inactive are the calls of the source. Calls follow the shape of the dose curve; as a rule, active = well fitted cell-killing curve with a large enough effect; inconclusive = small, poorly fitted or top-dose-only effect, or effect the other way; inactive = no such curve, though single readings can be large or run the other way.
# System: Jar
# Assay: Confirmatory qHTS for gynecologic anti-cancer compounds from libraries of approved drugs and bioactive compounds; also: nearly all actives have a fitted effect of over 55% in size
# Settings: gynecologic cancer cell panel viability, ATPlite luminescence, 48 h; series mostly up to 57.6 µM
# Summary of the method: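 IC50 values derive from an ATPlite ATP-content luminescence assay following 48 h treatment at 37 C. Each compound ran as an 11-concentration, threefold series (57.5 uM to 0.977 nM); HEK 293T served as control line for selectivity index.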
# Potency is read from the fitted curve at half-maximal effect.
row,Structure (SMILES),Potency
1,CC1=C(CO)C(=O)O[C@@H]([C@@H](C)[C@H]2CC[C@H]3[C@@H]4C[C@H]5O[C@]56[C@@H](O)C=CC(=O)[C@]6(C)[C@H]4CC[C@]23C)C1,8.41 µM (active)
2,CC(C)C[C@H](NC(=O)[C@H](Cc1ccccc1)NC(=O)c1cnccn1)B(O)O,0.0485 µM (active)
3,N=C(N)c1ccc(OCCCCCOc2ccc(C(=N)N)cc2)cc1,5.44 µM (active)
4,Cc1nc(N)sc1-c1ccnc(Nc2ccc(N3CCOCC3)cc2)n1,3.85 µM (active)
5,Nc1nc(=S)c2[nH]cnc2[nH]1,9.68 µM (active)
6,NC(=O)c1ccc2nc(-c3ccc(Oc4ccc(Cl)cc4)cc3)[nH]c2c1,24.3 µM (active)
7,COc1cc2nccc(Oc3ccc(NC(=O)C4(C(=O)Nc5ccc(F)cc5)CC4)cc3)c2cc1OC,27.3 µM (active)
8,NS(=O)(=O)OC[C@@H]1C[C@@H](n2ccc3c(N[C@H]4CCc5ccccc54)ncnc32)C[C@@H]1O,inactive
9,COc1cc(Nc2c(C#N)cnc3cc(OCCCN4CCN(C)CC4)c(OC)cc23)c(Cl)cc1Cl,24.3 µM (active)
10,Cn1cnc2c(F)c(Nc3ccc(Br)cc3Cl)c(C(=O)NOCCO)cc21,inactive
11,COc1ccccc1N1CCN(CC(O)COc2cccc3ccccc23)CC1 (stereo not given),inactive
12,Nc1ccccc1NC(=O)c1ccc(CNc2nccc(-c3cccnc3)n2)cc1,1.93 µM (active)
13,Cc1ccc(C(N)=O)cc1Nc1nccc(-c2cn(C(C)C)c3cnccc23)n1,6.85 µM (active)
14,CC(Oc1ccc2[nH]nc(/C=C/c3cnn(CCO)c3)c2c1)c1c(Cl)cncc1Cl (stereo not given),inactive
15,NC(=O)c1cnc(-c2ccc(C3(N)CCC3)cc2)c(-c2ccccc2)c1,27.3 µM (active)
16,O=c1[nH]c(=O)n([C@H]2C[C@H](O)[C@@H](CO)O2)cc1Br,inactive
17,CC1=C(/C=C/C(C)=C/C=C/C(C)=C/C(=O)Nc2ccc(O)cc2)C(C)(C)CCC1,21.7 µM (active)
18,Cc1ccc(NC(=O)c2ccc(CN3CCN(C)CC3)cc2)cc1Nc1nccc(-c2cccnc2)n1,inactive
19,Cc1nc2ccc(CN(C)c3ccc(C(=O)NC(CCC(=O)O)C(=O)O)s3)cc2c(=O)[nH]1 (stereo not given),inactive
20,COc1c(C)c2c(c(O)c1C/C=C(\C)CCC(=O)OCCN1CCOCC1)C(=O)OC2,inactive
21,CC[C@]1(O)C[C@H]2CN(CCc3c([nH]c4ccccc34)[C@@](C(=O)OC)(c3cc4c(cc3OC)N(C=O)[C@H]3[C@@](O)(C(=O)OC)[C@H](OC(C)=O)[C@]5(CC)C=CCN6CC[C@]43[C@@H]65)C2)C1,0.273 µM (active)
22,CNC(=O)c1nn(C)c2c1C(C)(C)Cc1cnc(Nc3ccc(N4CCN(C)CC4)cc3)nc1-2,1.72 µM (active)
23,CN(C)CC/C=C1\c2ccccc2COc2ccccc21,inactive
24,Cc1cc(Nc2cc(N3CCN(C)CC3)nc(Sc3ccc(NC(=O)C4CC4)cc3)n2)n[nH]1,inactive
25,CNC(=O)c1ccccc1Nc1nc(Nc2ccc(N3CCOCC3)cc2OC)ncc1Cl,19.3 µM (active)
